The supplement of paper PMC5641865, “A screen for kinase inhibitors identifies antimicrobial imidazopyridine aminofurazans as specific inhibitors of the Listeria monocytogenes PASTA kinase PrkA” (The Journal of Biological Chemistry, 2017)
± gives the standard deviation of the averaged measurements.

Tested on: Listeria monocytogenes 10403S
Assay: growth inhibition relative to ceftriaxone-alone control; higher = stronger potentiation of ceftriaxone growth inhibition
Conditions: 10 µM; ceftriaxone 1 ug/ml; 12 h
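Also: End-point A600 read in BHI broth at 37 °C with 2% DMSO, inhibition computed as (1 − OD with compound plus ceftriaxone ÷ OD with ceftriaxone only) × 100.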

| Compound | growth inhibition |
| --- | --- |
| COc1ccc(S(=O)(=O)N(C(C)=O)c2ccccc2/C=C/c2cc[n+]([O-])cc2)cc1 | 13.3 ± 8.8% |
| COc1ccc2cc(-c3c(-c4ccncc4)nc(-c4ccc([S+](C)[O-])cc4C)n3C)ccc2c1 (configuration not stated) | 17.6 ± 9% |
| Fc1cccc(COc2ccc(Nc3ncnc4cc(-c5ccc[nH]5)sc34)cc2Cl)c1 | 7.47 ± 4% |
| COc1ccc(CNC(=O)c2ccc(-c3cc(-c4nnc(C)o4)ccc3C)cc2)cc1 | 9.02 ± 3.7% |
| COc1cccc(-c2c[nH]c3c(N/N=C/c4ccncc4)ncnc23)c1 | -10.6 ± 14% |
| CN(C)C1CCN(C(=O)c2ccc(NC(=O)Nc3ccc(-c4nc(N5CCOCC5)nc(N5CCOCC5)n4)cc3)cc2)CC1 | 22.7 ± 7.4% |
| N#CC[C@H](C1CCCC1)n1cc(-c2ncnc3[nH]ccc23)cn1 | 10.6 ± 1.1% |
| Fc1ccc(-c2ncn(CCCN3CCOCC3)c2-c2ccncc2)cc1 | 1.14 ± 3.2% |
| Cc1ccc(-n2nc(C(C)(C)C)cc2NC(=O)Nc2ccc(OCCN3CCOCC3)c3ccccc23)cc1 [BIRB 796 (Doramapimod)] | 10.5 ± 14% |
| O=C1NC(=O)C(N2CCc3ccccc32)=C1c1ccc(Cl)cc1 | 14.5 ± 6% |
| COc1ccc2c(Oc3ccc(NC(=O)c4c(C)n(CC(C)(C)O)n(-c5ccccc5)c4=O)nc3)ccnc2c1 | 28.9 ± 13% |
| CCn1c(-c2nonc2N)nc2c(C#CC(C)(C)O)ncc(OC[C@@H]3CCCN3)c21 | 74 ± 6.7% |
| COC(=O)c1cncc(/C=C/c2c(C)cc(O)cc2C)c1 | -6.45 ± 1.7% |
| CO[C@H]1C[C@@H]2CC[C@@H](C)[C@@](O)(O2)C(=O)C(=O)N2CCCC[C@H]2C(=O)O[C@H]([C@H](C)C[C@@H]2CC[C@@H](OP(C)(C)=O)[C@H](OC)C2)CC(=O)[C@H](C)/C=C(\C)[C@@H](O)[C@@H](OC)C(=O)[C@H](C)C[C@H](C)/C=C/C=C/C=C/1C [Deforolimus (Ridaforolimus)] | 39.2 ± 14% |
| FC(F)c1nc2ccccc2n1-c1nc(N2CCOCC2)nc(N2CCOCC2)n1 | 19.6 ± 15% |
| C#Cc1cccc(Nc2ncnc3ccc(OCCCCNCCS(C)(=O)=O)cc23)c1 | -12 ± 5.6% |
| CCCN(CCS(C)(=O)=O)Cc1ccc(-c2ccc3ncnc(Nc4ccc(OCc5cccc(F)c5)c(Cl)c4)c3c2)o1 | -7.09 ± 4.2% |
| CS(=O)(=O)CCNCc1ccc(-c2ccc3ncnc(Nc4ccc(OCc5ccccc5)cc4)c3c2)o1 | -2.04 ± 4.2% |
| CS(=O)(=O)Nc1ccc(-c2ccc3c(NC(=O)C4CC4)n[nH]c3c2)cc1 | 38.6 ± 43% |

| Compound | growth inhibition |
| --- | --- |
| O=C1NC(=O)C(c2ccc(Cl)cc2)=C1Nc1ccc(Cl)c(C(=O)O)c1 | 6.2 ± 5.4% |
| COc1cc(OC)c(/C=C/S(=O)(=O)Cc2ccc(OC)c(NCC(=O)O)c2)c(OC)c1 | 4.69 ± 0.45% |
| Cc1cc(CN2CCN(c3c(Br)cnc4nc(-c5ccc(N6CCN(C)CC6)cc5)[nH]c34)CC2)no1 | 40.4 ± 40% |
| Cc1cc(C(=O)NOCCO)c(Nc2ccc(I)cc2F)n(C)c1=O | 13.2 ± 5.6% |
| COc1ccc2ncnc(Nc3ccc(OCc4ccccc4)cc3)c2c1 | 1.99 ± 13% |
| COc1cc2ncnc(Nc3ccc(F)c(Cl)c3)c2cc1NC(=O)/C=C/CN1CCCCC1 | 60 ± 55% |
| CC(C)(O)CC(=O)NCCn1ccc2ncnc(Nc3ccc(Oc4cccc(C(F)(F)F)c4)c(Cl)c3)c21 | 98.62 ± 0.75% |
| CCn1c(-c2nonc2N)nc2c(C#CC(C)(C)O)nc(OC[C@H](N)c3ccccc3)cc21 | 66.2 ± 2.7% |
| Cc1csc(-c2nnc(Nc3ccc(Oc4ncccc4-c4ccnc(N)n4)cc3)c3ccccc23)c1 | 64 ± 34% |
| NS(=O)(=O)c1ccc(N/N=C2\C(=O)Nc3ccc(-c4cnco4)cc32)cc1 | 0.00978 ± 0.57% |
| Nc1nc(N)c2nc(-c3cccc(O)c3)cnc2n1 | 8.99 ± 4.4% |
| CN1CCN(CCOc2cc(OC3CCOCC3)c3c(Nc4c(Cl)ccc5c4OCO5)ncnc3c2)CC1 [Saracatinib (AZD0530)] | -2.45 ± 20% |
| Cc1ccc2c(-c3ccnc(Nc4ccc5c(c4)OCCO5)n3)c(-c3ccc(C(F)(F)F)cc3)nn2n1 | -1.85 ± 0.84% |
| Cc1ccc(NC(=O)c2cccc(C(C)(C)C#N)c2)cc1Nc1ccc2ncn(C)c(=O)c2c1 | 47.4 ± 11% |
| CNC(=O)c1ncccc1Nc1nc(Nc2cc3c(cc2OC)CCCN3C(=O)CN(C)C)nc2[nH]ccc12 | -2.03 ± 1.3% |
| CC(C)c1ccc(Nc2nccc(-c3cnn4ncccc34)n2)cc1 | -0.923 ± 0.22% |
| COc1cc(N2CCC(N3CCN(C)CC3)CC2)ccc1Nc1ncc(Cl)c(Nc2ccccc2S(=O)(=O)C(C)C)n1 | 79.1 ± 24% |
| CC(C)=Cc1cccc2c1/C(=N/Nc1ccc(S(N)(=O)=O)cc1)C(=O)N2 | -2.72 ± 0.38% |
